Among the data in PubChem BioAssay (Tox21) are Potency and outcome values, retold here.

Values joined by “and” are separate entries in the source; they are usually repeats but may differ in a detail not shown here. Identical values can stand only once. Results filed as inconclusive are left out. Some compounds were tested as several samples or in several runs, with calls that do not always agree. Active and inactive are the calls of the source. Unless noted, calls follow the shape of the dose curve; as a rule, active = well fitted curve in the direction sought with a large enough effect in the repeat runs; inconclusive = weak or mixed curves; inactive = no such curve, though single readings can be large; an effect the other way counts as inactive or inconclusive.

A short description of assay [1]: qHTS assay to identify aromatase inhibitors - cell viability counter screen (AID 743084).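 Also: cells stimulated with testosterone during compound exposure; nearly all actives have a fitted effect of over 55% in size.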 Also: potency is read from the fitted curve at half-maximal effect.
In assay [2] the target is Aryl hydrocarbon receptor (Homo sapiens) (UniProt P35869). Briefly: qHTS assay to identify small molecule that activate the aryl hydrocarbon receptor (AhR) signaling pathway (AID 743085). Also: nearly all actives have a fitted effect of over 15% in size. Also: potency is read from the fitted curve at half-maximal effect.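 As to activation: HG2L7.5c1 human HepG2 liver cells with stably integrated DRE-driven firefly reporter; series mostly up to about 70 µM.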 The gist of the method:
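Luminescence read-out: ONE-Glo reagent, 30 min at room temperature, in HG2L7.5c1 HepG2 reporter cells treated 24 h at 37C. Viability was measured beforehand by CellTiter-Fluor fluorescence after 30 min at 37C.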
(In qHTS, concentration-response curves come from the screen itself.)

Assay [3] is described as follows: qHTS assay to identify small molecule that activate the aryl hydrocarbon receptor (AhR) signaling pathway - cell viability counter screen (AID 743086).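 Also: HepG2 liver cells carrying the AhR DRE luciferase reporter; series mostly up to about 70 µM; nearly all actives have a fitted effect of over 45% in size.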 The gist of the method:
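Cytotoxicity counter screen: CellTiter-Fluor signal (30 min, 37 C) in 4000 HepG2 cells/well carrying the DRE-luciferase reporter, following 24 h compound exposure at 37 C.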

Assay [4] deals with Peroxisome proliferator-activated receptor gamma (Homo sapiens) (UniProt P37231). The assay is described as follows: qHTS assay to identify small molecule agonists of the peroxisome proliferator-activated receptor gamma (PPARg) signaling pathway (AID 743094; active = well fitted activation curve with a large enough effect in the signal ratio in the repeat runs, not every such curve was filed as active; the % refers to the signal ratio). In short, it runs like this: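 Quantitative HTS agonist mode: stable HEK293H line with UAS-beta-lactamase reporter under PPARg control, 17 h compound exposure at 37C, fluorescence after 1 h FRET substrate loading at room temperature.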
Peroxisome proliferator-activated receptor gamma (Homo sapiens), sequence (P37231 whole entry, looked up): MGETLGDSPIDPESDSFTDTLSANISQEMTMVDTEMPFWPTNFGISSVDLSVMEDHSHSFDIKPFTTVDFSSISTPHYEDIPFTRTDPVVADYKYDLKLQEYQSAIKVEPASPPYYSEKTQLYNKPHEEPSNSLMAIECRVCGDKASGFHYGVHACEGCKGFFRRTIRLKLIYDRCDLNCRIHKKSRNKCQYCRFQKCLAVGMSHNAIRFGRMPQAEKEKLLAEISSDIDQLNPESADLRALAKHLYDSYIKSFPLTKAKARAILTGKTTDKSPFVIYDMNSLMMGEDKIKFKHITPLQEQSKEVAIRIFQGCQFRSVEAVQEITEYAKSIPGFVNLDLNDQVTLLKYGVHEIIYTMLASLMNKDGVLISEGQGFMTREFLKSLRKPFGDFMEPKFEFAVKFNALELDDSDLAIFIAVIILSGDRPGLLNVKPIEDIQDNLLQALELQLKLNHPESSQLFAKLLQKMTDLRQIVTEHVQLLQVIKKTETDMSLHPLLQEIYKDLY

Assay [5] shares this target. Briefly: qHTS assay to identify small molecule antagonists of the peroxisome proliferator-activated receptor gamma (PPARg) signaling pathway (AID 743191; calls by dose curve; also: series mostly up to about 63 µM; nearly all actives have a fitted effect of over 30% in size). The gist of the method:
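Beta-lactamase reporter under UAS control in HEK293H PPARg-bla cells; compound treatment 17 h at 37C. Read-out: fluorescence intensity after 1 h room-temperature incubation with LiveBLAzer B/G FRET substrate.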

Assay [6] is described as follows: qHTS assay to identify small molecule antagonists of the peroxisome proliferator-activated receptor gamma (PPARg) signaling pathway - cell viability counter screen (AID 743194). Also: nearly all actives have a fitted effect of over 55% in size. The gist of the method:
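Viability was measured as CellTiter-Glo luminescence in GeneBLAzer PPARg UAS-bla HEK293H cells. These cells had been exposed 17 h at 37 C to compounds together with rosiglitazone at 50 nM final, with the beta-lactamase readout taken in the same wells.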

Assay [7] can be described thus: qHTS assay for small molecule agonists of the antioxidant response element (ARE) signaling pathway (AID 743202; active = well fitted activation curve with a large enough effect in the signal ratio in the repeat runs, not every such curve was filed as active; the % refers to the signal ratio; also: potency is read from the fitted curve at half-maximal effect). The gist of the method:
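An ARE-responsive beta-lactamase gene stably integrated in HepG2 cells serves as reporter. After 5 h plating and 16 h compound incubation at 37 C, fluorescence of the B/G FRET substrate was measured.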

Assay [8] is described as follows: qHTS assay for small molecule agonists of the antioxidant response element (ARE) signaling pathway - cell viability counter screen (AID 743203; calls by dose curve; also: nearly all actives have a fitted effect of over 55% in size). In short, it runs like this:
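Seeded at 2,000 cells/well, ARE-bla HepG2 cells were incubated 5 hrs before compound addition. After 16 hrs of treatment at 37C with 5% CO2, CellTiter-Glo reagent was added and luminescence read 30 min later.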

Assay [9] in a line: qHTS assay for small molecule activators of the heat shock response signaling pathway - cell viability counter screen (AID 743209). Also: nearly all actives have a fitted effect of over 50% in size. In short, it runs like this: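 First, HSE-bla HeLa cells were seeded at 1500 cells/well and kept overnight at 37 C. Next, compounds were pinned in and incubated 5 h. After the FRET substrate step, CellTiter-Glo was added and luminescence read 30 min later.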

A short description of assay [10]: qHTS assay for small molecule activators of the heat shock response signaling pathway (AID 743210; active = well fitted activation curve with a large enough effect in the signal ratio in the repeat runs, with a control signal flat, not every such curve was filed as active; the % refers to the signal ratio;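 also: HeLa cells with beta-lactamase reporter driven by heat shock elements; series mostly up to about 63 µM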). The gist of the method:
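In HSE-bla HeLa cells, 5 h compound incubation (37 C) precedes addition of LiveBLAzer B/G substrate; after 2.5 h at room temperature, fluorescence intensity indicates reporter induction.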

A short description of assay [11]: qHTS assay to identify small molecule agonists of the peroxisome proliferator-activated receptor delta (PPARd) signaling pathway - cell viability counter screen (AID 743211). Also: nearly all actives have a fitted effect of over 55% in size. Also: potency is read from the fitted curve at half-maximal effect. The gist of the method: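 Read-out: CellTiter-Glo luminescence, 30 min RT, measured in the same wells as the beta-lactamase reporter. Cells: GeneBLAzer PPAR delta UAS-bla HEK293H, 3000 cells/well, compound exposure 17 h at 37C.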

The target in assay [12] is Peroxisome proliferator-activated receptor delta (Homo sapiens) (UniProt Q03181). The assay is described as follows: qHTS assay to identify small molecule agonists of the peroxisome proliferator-activated receptor delta (PPARd) signaling pathway (AID 743212; calls by dose curve). The gist of the method: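 HEK293H UAS-bla reporter cells, human PPARd system; compounds delivered in DMSO after 5 h plating, then at 37 C. Beta-lactamase FRET read, 2 h RT substrate step.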
Peroxisome proliferator-activated receptor delta (Homo sapiens), sequence (Q03181 whole entry, looked up): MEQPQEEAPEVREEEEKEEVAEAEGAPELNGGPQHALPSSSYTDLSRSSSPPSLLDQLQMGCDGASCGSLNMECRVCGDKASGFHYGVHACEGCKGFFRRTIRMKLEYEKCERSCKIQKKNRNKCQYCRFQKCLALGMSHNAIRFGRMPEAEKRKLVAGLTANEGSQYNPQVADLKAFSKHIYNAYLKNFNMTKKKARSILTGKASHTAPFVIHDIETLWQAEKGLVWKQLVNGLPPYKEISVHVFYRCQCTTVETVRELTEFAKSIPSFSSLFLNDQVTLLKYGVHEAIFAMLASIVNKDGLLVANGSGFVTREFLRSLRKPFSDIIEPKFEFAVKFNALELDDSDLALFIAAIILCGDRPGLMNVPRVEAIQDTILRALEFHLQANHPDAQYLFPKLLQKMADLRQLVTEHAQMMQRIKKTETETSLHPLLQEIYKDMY

Assay [13] is described as follows: qHTS assay to identify small molecule antagonists of the peroxisome proliferator-activated receptor delta (PPARd) signaling pathway - cell viability counter screen (AID 743213). Also: nearly all actives have a fitted effect of over 50% in size. In short, it runs like this: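 Agonist-stimulated (L165041, 300 nM final) HEK293H PPARd UAS-bla cells are exposed to compounds for 17 h at 37 C, and ATP-based luminescence (CellTiter-Glo) from the same wells reports cytotoxicity.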

The target of assay [14] is Peroxisome proliferator-activated receptor delta (Homo sapiens) (UniProt Q03181). Briefly: qHTS assay to identify small molecule antagonists of the peroxisome proliferator-activated receptor delta (PPARd) signaling pathway (AID 743215; active = well fitted inhibition curve with a large enough effect in the signal ratio in the repeat runs, not every such curve was filed as active; the % refers to the signal ratio; also: series mostly up to about 62 µM). The gist of the method:
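Inhibition of L165041-driven (300 nM final) PPARd signaling is scored in HEK293H UAS-bla cells. Exposure lasts 17 h at 37 C; beta-lactamase activity is then read by FRET substrate fluorescence after 2 h at room temperature.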

Assay [15] can be described thus: qHTS assay to identify small molecule agonists of the farnesoid-X-receptor (FXR) signaling pathway - cell viability counter screen (AID 743218). Also: nearly all actives have a fitted effect of over 45% in size. In short, it runs like this: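 Cytotoxicity counter-screen run in parallel, same wells: FXR-UAS-bla HEK 293T cells dosed 16 h at 37 C, viability read by CellTiter-Glo luminescence after 30 min at room temperature.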
Assay [16] is described as follows: qHTS assay to identify small molecule antagonists of the farnesoid-X-receptor (FXR) signaling pathway - cell viability counter screen (AID 743221; active = well fitted cell-killing curve with a large enough effect in the repeat runs, not every such curve was filed as active; also: nearly all actives have a fitted effect of over 50% in size). The gist of the method:
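HEK 293T FXR-bla cells, 5 h pre-incubation; compound + CDCA 50 uM final, 16 h, 37 C; beta-lactamase FRET read first, then CellTiter-Glo luminescence, 30 min RT.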

The target of assay [17] is Vitamin D3 receptor (Homo sapiens) (UniProt P11473). The assay is described as follows: qHTS assay to identify small molecule agonists of the vitamin D receptor (VDR) signaling pathway (AID 743222; calls by dose curve). The gist of the method: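 Quantitative HTS agonist-mode screen: compounds in DMSO were pin-transferred onto VDR-bla cells and incubated 16 h at 37C, 5% CO2. Reporter activity was detected with LiveBLAzer B/G FRET substrate after 2 h at room temperature.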
Vitamin D3 receptor (Homo sapiens), sequence (P11473 whole entry, looked up): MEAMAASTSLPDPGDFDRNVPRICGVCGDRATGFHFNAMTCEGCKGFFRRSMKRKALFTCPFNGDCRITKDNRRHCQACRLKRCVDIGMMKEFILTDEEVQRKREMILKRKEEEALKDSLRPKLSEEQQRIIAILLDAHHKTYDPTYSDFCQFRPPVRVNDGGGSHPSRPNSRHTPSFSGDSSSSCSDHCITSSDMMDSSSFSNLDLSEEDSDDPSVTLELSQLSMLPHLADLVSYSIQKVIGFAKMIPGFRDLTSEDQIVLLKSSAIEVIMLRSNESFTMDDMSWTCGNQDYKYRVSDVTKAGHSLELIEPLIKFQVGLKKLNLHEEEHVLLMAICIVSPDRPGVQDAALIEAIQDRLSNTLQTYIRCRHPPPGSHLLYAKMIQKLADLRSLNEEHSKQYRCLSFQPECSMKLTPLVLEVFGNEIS

Assay [18] shares this target. Briefly: qHTS assay to identify small molecule antagonists of the vitamin D receptor (VDR) signaling pathway (AID 743223; active = well fitted inhibition curve with a large enough effect in the signal ratio in the repeat runs, not every such curve was filed as active; the % refers to the signal ratio). The gist of the method:
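Beta-lactamase reporter read-out: FRET substrate fluorescence after 2 h at room temperature, following 16 h exposure of VDR-bla cells to test compound plus 3 nM (final) 1alpha,25-dihydroxyvitamin D3 agonist at 37C.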

Assay [19] deals with Bile acid receptor (Homo sapiens) (UniProt Q96RI1). The assay is described as follows: qHTS assay to identify small molecule antagonists of the farnesoid-X-receptor (FXR) signaling pathway (AID 743217; active = well fitted inhibition curve with a large enough effect in the signal ratio in the repeat runs, not every such curve was filed as active; the % refers to the signal ratio). In short, it runs like this:
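Antagonist mode against 50 uM (final) chenodeoxycholic acid stimulation in FXR-bla HEK 293T cells, 16 h at 37 °C. Inhibition detected as reduced beta-lactamase activity via LiveBLAzer B/G FRET fluorescence after 2 h at room temperature.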

The target is the same in assay [20]. Briefly: qHTS assay to identify small molecule agonists of the farnesoid-X-receptor (FXR) signaling pathway (AID 743220; active = well fitted activation curve with a large enough effect in the signal ratio in the repeat runs, not every such curve was filed as active; the % refers to the signal ratio). In short, it runs like this:
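Beta-lactamase reporter under UAS control in GeneBLAzer FXR HEK 293T cells (5000/well) measured with LiveBLAzer FRET substrate after 2 h at room temperature. Compound exposure lasted 16 h at 37C.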

Bile acid receptor (Homo sapiens), sequence (Q96RI1 whole entry, looked up): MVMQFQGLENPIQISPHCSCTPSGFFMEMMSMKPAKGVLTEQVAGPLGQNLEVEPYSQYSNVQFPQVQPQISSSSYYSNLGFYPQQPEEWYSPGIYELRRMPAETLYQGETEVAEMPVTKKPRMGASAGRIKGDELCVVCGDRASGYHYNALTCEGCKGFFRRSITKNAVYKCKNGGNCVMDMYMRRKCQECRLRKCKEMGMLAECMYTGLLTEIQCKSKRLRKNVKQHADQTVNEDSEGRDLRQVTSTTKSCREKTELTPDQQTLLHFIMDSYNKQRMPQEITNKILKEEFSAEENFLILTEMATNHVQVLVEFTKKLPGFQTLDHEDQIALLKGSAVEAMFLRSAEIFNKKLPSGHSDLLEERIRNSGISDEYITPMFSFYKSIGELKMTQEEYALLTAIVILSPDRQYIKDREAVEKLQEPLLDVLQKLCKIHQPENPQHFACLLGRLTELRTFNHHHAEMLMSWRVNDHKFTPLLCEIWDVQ
Aryl hydrocarbon receptor (Homo sapiens), sequence (P35869 whole entry, looked up): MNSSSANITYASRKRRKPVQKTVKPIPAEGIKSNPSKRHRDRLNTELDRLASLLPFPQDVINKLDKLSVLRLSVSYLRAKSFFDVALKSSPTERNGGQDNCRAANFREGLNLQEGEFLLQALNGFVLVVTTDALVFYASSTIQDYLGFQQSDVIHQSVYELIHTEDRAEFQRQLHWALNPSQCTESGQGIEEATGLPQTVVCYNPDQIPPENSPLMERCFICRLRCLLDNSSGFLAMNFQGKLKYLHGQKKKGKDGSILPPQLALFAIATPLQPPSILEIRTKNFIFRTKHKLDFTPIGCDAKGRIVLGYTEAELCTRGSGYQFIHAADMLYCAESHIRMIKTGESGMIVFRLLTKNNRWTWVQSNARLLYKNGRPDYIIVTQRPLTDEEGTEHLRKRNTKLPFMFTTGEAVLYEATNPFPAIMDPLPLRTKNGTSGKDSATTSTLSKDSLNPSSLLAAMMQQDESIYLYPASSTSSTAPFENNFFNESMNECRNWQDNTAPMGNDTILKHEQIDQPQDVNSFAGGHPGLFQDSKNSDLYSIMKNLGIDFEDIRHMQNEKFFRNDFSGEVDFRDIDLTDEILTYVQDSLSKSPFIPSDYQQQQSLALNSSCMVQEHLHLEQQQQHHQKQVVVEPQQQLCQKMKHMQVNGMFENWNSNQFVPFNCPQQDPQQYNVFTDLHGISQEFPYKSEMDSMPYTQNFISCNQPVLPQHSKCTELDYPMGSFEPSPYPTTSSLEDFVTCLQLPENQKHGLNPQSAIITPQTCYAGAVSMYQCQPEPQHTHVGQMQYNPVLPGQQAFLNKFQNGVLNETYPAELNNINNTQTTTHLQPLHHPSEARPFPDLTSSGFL

Regarding `CC(C)(C)NCC(O)c1ccc(O)c(CO)c1` (stereo unspecified), the Potency entry in assay [1], in [2], in assay [3], in assay [4], in assay [5] and in assay [6] was “inactive” in each case. Further, the Potency entry in assay [7], in [8], in assay [11], in assay [13] and in [15] was “inactive” throughout. The result in assay [9], in assay [10], in [12], in [14] and in assay [16] was inactive.
Turning to `COC(=O)c1ccc(O)cc1`, the Potency result in assay [1], in assay [2], in [3], in assay [4], in assay [6] and in assay [7] was “inactive” throughout. For the same molecule, the Potency result in assay [8], in [11], in assay [13], in assay [15] and in [18] was “inactive” in each case. For the same molecule, the molecule was classed as inactive in assay [9], in [10], in assay [12], in assay [14], in assay [16] and in assay [17].
In the case of `Nc1ccc(N=Nc2ccccc2)c(N)n1`, the Potency is 27.4 µM (active) and 54.5 µM (active) in assay [1]; 13.3 µM (active) and 13.8 µM (active) and 34.4 µM (active) in assay [2]; “inactive and 26.6 µM (active)” in assay [7]; 43.9 µM (active) and inactive in assay [11]. In addition, the Potency result in assay [3], in assay [4], in assay [5], in [6], in assay [8] and in assay [13] was “inactive” throughout. Also, the Potency result in [15] and in [18] was “inactive” throughout. The call in [9], in assay [10], in [12], in [14], in assay [16] and in [17] was inactive.
For `COC(=O)c1ccc(C=O)cc1`, the Potency entry in [1], in assay [2], in [3], in assay [4], in [5] and in [6] was “inactive” in each case. For the same molecule, the Potency result in assay [7], in assay [8], in [11], in assay [13], in [19] and in assay [15] was “inactive” throughout. Further, in [18], the Potency result is “inactive”. The result in assay [9], in [10], in [12], in [14], in assay [20] and in assay [16] was inactive. Besides, the molecule was called inactive in assay [17].
Turning to `Oc1cccc(O)c1`, the Potency entry in assay [1], in assay [2], in assay [3], in assay [4], in [5] and in assay [6] was “inactive” throughout. The Potency result in assay [7], in assay [8], in assay [11], in assay [13], in assay [19] and in assay [18] was “inactive” in each case. In addition, the result in assay [9], in assay [10], in [12], in assay [14], in assay [20] and in [16] was inactive. For the same molecule, the molecule was called inactive in assay [17].
As for `COc1ccccc1NC(=O)CC(C)=O`, the Potency result in [1], in assay [3], in [4], in assay [6], in [7] and in assay [8] was “inactive” in each case. Further, the Potency entry in assay [11], in [13], in [15] and in [18] was “inactive” throughout. In assay [2], the Potency is 47.9 µM (active) and 27.3 µM (active). In addition, the outcome in [9], in assay [10], in assay [12], in [14], in assay [16] and in assay [17] was inactive.
Turning to `COCC(C)N` (stereo unspecified), the Potency result in [1], in assay [2], in assay [3], in [4], in assay [6] and in [7] was “inactive” each time. Also, the Potency entry in assay [8], in [11], in assay [13], in assay [19], in assay [15] and in [18] was “inactive” each time. In addition, the molecule was called inactive in assay [9], in assay [10], in assay [12], in assay [14], in [20] and in assay [16]. For the same molecule, the result in assay [17] was inactive.
